According to PubChem BioAssay (Tox21):
Records with an inconclusive call do not appear. Activity calls are given as the source filed them. Unless noted, calls follow the shape of the full dose curve.

Experiments:
[1] = qHTS assay to identify small molecule agonists of the sonic hedgehog signaling (Shh) pathway (AID 1259368);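 also: NIH/3T3-derived 3T3Gli1-Luc cells carrying a stable Gli1-driven firefly luciferase reporter; series mostly up to about 92 µM; nearly all actives have a fitted effect of over 15% in size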
Outline: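 3T3Gli1-Luc (NIH/3T3 clone, stable Gli1-Luc); 4 hr pre-incubation, then cpd in DMSO 24 hr, 37 C/5% CO2; luciferase reagent 30 min RT; luminescence.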

[2] = qHTS assay to identify small molecule antagonists of the sonic hedgehog signaling (Shh) pathway (AID 1259369); also: nearly all actives have a fitted effect of over 45% in size
Outline: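 3T3Gli1-Luc, conditioned-medium-stimulated, 24hr cpd, 37C/5% CO2; Gli1-driven firefly Luc luminescence after 30min RT with luciferase reagent. Cells plated 4hr before cpd.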

[3] = target: Estrogen receptor beta (Homo sapiens) (UniProt Q92731); assay: qHTS assay to identify small molecule agonists of the estrogen receptor beta (ER-beta) signaling pathway (AID 1259377; active = well fitted activation curve with a large enough effect in the signal ratio in the repeat runs, not every such curve was filed as active; the % refers to the signal ratio)
Chain of Estrogen receptor beta (Homo sapiens) (Q92731 whole entry, looked up): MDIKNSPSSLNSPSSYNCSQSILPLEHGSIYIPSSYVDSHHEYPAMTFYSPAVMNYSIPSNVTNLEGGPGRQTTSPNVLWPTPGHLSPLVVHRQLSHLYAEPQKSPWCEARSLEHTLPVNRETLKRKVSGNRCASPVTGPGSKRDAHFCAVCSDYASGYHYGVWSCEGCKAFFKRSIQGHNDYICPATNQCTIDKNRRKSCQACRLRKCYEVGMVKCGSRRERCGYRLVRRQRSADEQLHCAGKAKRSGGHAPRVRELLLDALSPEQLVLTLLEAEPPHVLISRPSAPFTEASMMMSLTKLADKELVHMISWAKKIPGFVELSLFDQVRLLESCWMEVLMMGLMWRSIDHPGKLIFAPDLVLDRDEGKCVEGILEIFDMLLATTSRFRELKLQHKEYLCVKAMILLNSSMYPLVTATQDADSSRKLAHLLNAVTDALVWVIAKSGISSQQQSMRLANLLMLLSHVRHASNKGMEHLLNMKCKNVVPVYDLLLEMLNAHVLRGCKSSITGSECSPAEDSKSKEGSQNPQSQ
Outline: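 A UAS-controlled beta-lactamase reporter in ER-beta-UAS-bla HEK293T cells reports receptor activation. Compounds act for 16 hr at 37C in 2% charcoal-stripped serum, and a FRET substrate is read by fluorescence after 2 hours.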

[4] = target: Estrogen receptor beta (Homo sapiens) (UniProt Q92731); assay: qHTS assay to identify small molecule antagonists of the estrogen receptor beta (ER-beta) signaling pathway (AID 1259378; active = well fitted inhibition curve with a large enough effect in the signal ratio in the repeat runs, not every such curve was filed as active; the % refers to the signal ratio)
Outline: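 ER-beta-UAS-bla HEK293T (GripTite) cells in 2% charcoal-stripped FBS medium were preincubated 6 hr at 37C, dosed with compound, then stimulated with 1 nM E2 (final) for 16 hr; beta-lactamase reporter read by B/G FRET fluorescence after 2 hr substrate loading.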

[5] = qHTS assay to identify small molecule agonists of the androgen receptor (AR) signaling pathway in the presence of an antagonist - cell viability counter screen (AID 1259379; active = well fitted curve in the direction sought with a large enough effect in the repeat runs; an effect the other way counts as inactive or inconclusive;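 also: MDA-kb2 human breast cancer cells carrying an MMTV luciferase reporter; series mostly up to about 92 µM; nearly all actives have a fitted effect of over 25% in size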)
Outline: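 Cells: MDA-kb2 (MMTV-luc, AR and GR elements), 3,000/well, 5 hr settle. Added: nilutamide 3.0uM final, then compounds (15 conc.). Incubation: 16 hr, 37C, no CO2. Read-out: CellTiter-Fluor, 1 hr, fluorescence.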

[6] = qHTS assay to identify small molecule agonists of the estrogen receptor beta (ER-beta) signaling pathway - cell viability counter screen (AID 1259380; active = well fitted curve in the direction sought with a large enough effect in the repeat runs; an effect the other way counts as inactive or inconclusive; also: nearly all actives have a fitted effect of over 30% in size)
Outline: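 HEK293T ER-beta-UAS-bla; 2% CS-FBS; 6 hr pre-plate, 16 hr cpd at 37C/5% CO2; LiveBLAzer read first, then CellTiter-Glo 30 min RT, luminescence.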

[7] = target: Androgen receptor (Homo sapiens) (UniProt P10275); assay: qHTS assay to identify small molecule agonists of the androgen receptor (AR) signaling pathway in the presence of an antagonist (AID 1259381); also: nearly all actives have a fitted effect of over 15% in size
Chain of Androgen receptor (Homo sapiens) (P10275 whole entry, looked up): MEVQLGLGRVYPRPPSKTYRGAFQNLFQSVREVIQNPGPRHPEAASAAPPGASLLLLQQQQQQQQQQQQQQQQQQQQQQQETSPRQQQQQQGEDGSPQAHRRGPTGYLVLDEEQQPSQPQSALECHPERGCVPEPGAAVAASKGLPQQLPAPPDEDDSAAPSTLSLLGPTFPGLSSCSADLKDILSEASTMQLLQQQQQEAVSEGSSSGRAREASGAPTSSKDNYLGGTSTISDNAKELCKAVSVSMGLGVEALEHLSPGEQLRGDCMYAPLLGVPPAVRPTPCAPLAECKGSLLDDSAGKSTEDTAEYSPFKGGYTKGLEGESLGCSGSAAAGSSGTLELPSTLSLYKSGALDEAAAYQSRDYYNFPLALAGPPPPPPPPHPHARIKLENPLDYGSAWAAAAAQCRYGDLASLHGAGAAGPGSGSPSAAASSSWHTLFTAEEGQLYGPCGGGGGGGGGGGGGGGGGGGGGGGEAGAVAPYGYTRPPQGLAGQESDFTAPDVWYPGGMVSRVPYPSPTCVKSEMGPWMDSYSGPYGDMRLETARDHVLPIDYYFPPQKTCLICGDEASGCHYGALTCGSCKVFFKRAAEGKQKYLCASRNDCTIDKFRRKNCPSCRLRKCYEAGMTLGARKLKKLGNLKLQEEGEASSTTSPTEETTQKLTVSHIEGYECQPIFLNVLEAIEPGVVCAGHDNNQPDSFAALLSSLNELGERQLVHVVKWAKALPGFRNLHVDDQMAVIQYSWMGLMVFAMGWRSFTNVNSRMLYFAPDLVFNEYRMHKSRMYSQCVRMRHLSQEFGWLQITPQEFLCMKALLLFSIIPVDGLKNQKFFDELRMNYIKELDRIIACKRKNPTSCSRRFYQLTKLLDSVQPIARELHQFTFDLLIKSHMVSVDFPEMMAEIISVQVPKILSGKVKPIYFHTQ
Outline: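 MDA-kb2 cells, 3,000/well, rested 5hr at 37C/0% CO2 → nilutamide 3.0uM final or buffer → compounds, 15 conc. → 16hr at 37C → ONE-Glo, 30min RT → luminescence.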

[8] = qHTS assay to identify small molecule antagonists of the estrogen receptor beta (ER-beta) signaling pathway - cell viability counter screen (AID 1259382; active = well fitted curve in the direction sought with a large enough effect in the repeat runs; an effect the other way counts as inactive or inconclusive; also: series mostly up to about 92 µM; nearly all actives have a fitted effect of over 55% in size)
Outline: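 Cells: ER-beta-UAS-bla HEK293T, 2,000/well, 2% CS-FBS, 6 hr settle. Cpd + E2 (1nM final), 16 hr, 37C/5% CO2. Bla FRET substrate 2 hr RT, then CellTiter-Glo 30 min RT, luminescence.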

[9] = target: Estrogen receptor (Homo sapiens) (UniProt P03372); assay: qHTS assay to identify small molecule agonists of the estrogen receptor alpha (ER-alpha) signaling pathway in the presence of an antagonist (AID 1259383); also: top concentration of the series differs between compounds; nearly all actives have a fitted effect of over 15% in size
Chain of Estrogen receptor (Homo sapiens) (P03372 whole entry, looked up): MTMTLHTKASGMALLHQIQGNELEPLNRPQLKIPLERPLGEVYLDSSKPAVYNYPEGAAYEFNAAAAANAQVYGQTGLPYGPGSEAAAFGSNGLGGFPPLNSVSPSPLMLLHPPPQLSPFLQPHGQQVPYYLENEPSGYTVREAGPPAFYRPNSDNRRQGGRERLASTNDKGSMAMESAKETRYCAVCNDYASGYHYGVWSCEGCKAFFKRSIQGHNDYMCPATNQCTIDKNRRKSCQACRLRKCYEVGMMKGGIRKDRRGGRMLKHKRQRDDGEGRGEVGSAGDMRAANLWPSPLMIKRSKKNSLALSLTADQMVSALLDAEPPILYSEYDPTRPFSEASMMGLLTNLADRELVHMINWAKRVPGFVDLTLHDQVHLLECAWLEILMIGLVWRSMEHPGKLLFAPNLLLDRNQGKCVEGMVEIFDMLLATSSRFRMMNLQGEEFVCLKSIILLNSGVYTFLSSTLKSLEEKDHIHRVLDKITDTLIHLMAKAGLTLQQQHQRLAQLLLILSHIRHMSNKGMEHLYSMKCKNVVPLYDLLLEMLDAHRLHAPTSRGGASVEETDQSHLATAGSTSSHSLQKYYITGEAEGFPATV
Outline: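 VM7Luc4E2, endog. ER-alpha + 4×ERE-luc; charcoal-stripped FBS, phenol red-free, 5 d; 24hr plating; +10.0nM ICI-182,780 (final); cpds 15 conc, 22hr, 37C/5% CO2; ONE-Glo luminescence.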

[10] = qHTS assay to identify small molecule agonists of the estrogen receptor alpha (ER-alpha) signaling pathway in the presence of an antagonist - cell viability counter screen (AID 1259386; active = well fitted curve in the direction sought with a large enough effect in the repeat runs; an effect the other way counts as inactive or inconclusive;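 also: series mostly up to about 92 µM; cells exposed to compounds for 22 h at 37 °C before the viability read; nearly all actives have a fitted effect of over 30% in size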)
Outline: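 VM7Luc4E2, stripped-serum pre-culture 5 d; 24hr plating; +ICI-182,780 10.0nM final; cpds 15 conc, 22hr, 37C/5% CO2; CellTiter-Fluor added at 21hr, fluorescence 1hr later.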

[11] = target: Progesterone receptor (Homo sapiens) (UniProt P06401); assay: qHTS assay to identify small molecule agonists of the progesterone receptor (PR) signaling pathway (AID 1346784); also: nearly all actives have a fitted effect of over 30% in size
Chain of Progesterone receptor (Homo sapiens) (P06401 whole entry, looked up): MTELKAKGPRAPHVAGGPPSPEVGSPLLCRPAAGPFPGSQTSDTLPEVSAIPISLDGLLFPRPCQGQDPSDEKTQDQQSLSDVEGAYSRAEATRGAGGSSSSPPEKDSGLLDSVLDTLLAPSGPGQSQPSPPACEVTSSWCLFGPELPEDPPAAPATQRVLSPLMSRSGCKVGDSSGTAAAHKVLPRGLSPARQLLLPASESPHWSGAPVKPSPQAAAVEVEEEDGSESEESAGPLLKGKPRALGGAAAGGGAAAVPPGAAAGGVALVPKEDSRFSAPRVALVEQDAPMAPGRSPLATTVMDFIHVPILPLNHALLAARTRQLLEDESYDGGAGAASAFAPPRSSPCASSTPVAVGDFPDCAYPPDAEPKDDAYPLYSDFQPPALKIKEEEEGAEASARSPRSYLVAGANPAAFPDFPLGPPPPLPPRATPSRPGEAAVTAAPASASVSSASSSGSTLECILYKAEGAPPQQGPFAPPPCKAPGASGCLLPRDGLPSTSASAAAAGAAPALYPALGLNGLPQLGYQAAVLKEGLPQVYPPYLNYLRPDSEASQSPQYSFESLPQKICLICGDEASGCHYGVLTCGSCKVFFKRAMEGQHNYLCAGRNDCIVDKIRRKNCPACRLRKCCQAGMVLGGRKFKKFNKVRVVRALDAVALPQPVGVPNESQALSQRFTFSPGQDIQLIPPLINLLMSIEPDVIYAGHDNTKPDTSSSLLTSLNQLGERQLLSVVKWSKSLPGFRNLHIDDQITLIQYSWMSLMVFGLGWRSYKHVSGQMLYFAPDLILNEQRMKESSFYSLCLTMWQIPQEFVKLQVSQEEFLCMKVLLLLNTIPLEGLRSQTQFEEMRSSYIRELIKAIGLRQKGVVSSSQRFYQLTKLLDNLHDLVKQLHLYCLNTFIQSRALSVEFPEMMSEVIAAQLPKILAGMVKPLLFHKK
Outline: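 Agonist mode, quantitative HTS format in a HEK 293T line expressing a UAS-controlled beta-lactamase reporter; 16 hr compound exposure at 37C in 2% charcoal-stripped FBS, then LiveBLAzer B/G FRET fluorescence.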

[12] = target: Progesterone receptor (Homo sapiens) (UniProt P06401); assay: qHTS assay to identify small molecule antagonists of the progesterone receptor (PR) signaling pathway (AID 1346795; active = well fitted inhibition curve with a large enough effect in the signal ratio in the repeat runs, not every such curve was filed as active; the % refers to the signal ratio)
Outline: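 HEK293T PR-UAS-bla reporter cells in charcoal-stripped serum (2%) received compound after a 6 hr settling period, followed by R5020 agonist at 1 nM final; 16 hr incubation preceded the FRET substrate step and fluorescence measurement.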

[13] = qHTS assay to identify small molecule antagonists of the progesterone receptor (PR) signaling pathway - cell viability counter screen (AID 1346798; active = well fitted curve in the direction sought with a large enough effect in the repeat runs; an effect the other way counts as inactive or inconclusive; also: series mostly up to about 92 µM; nearly all actives have a fitted effect of over 50% in size)
Outline: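 Same-well multiplex: after 16 hr at 37C with compound and R5020 stimulation, HEK293T cells carrying a UAS-bla reporter received LiveBLAzer substrate (2 hr RT), then CellTiter-Glo (30 min RT) for luminescent viability.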

[14] = qHTS assay to identify small molecule agonists of the progesterone receptor (PR) signaling pathway - cell viability counter screen (AID 1346799); also: nearly all actives have a fitted effect of over 45% in size
Outline: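 Counter screen for cytotoxicity: compound-treated PR-UAS-bla HEK293T cells (16 hr, 37C, 5% CO2) were assayed with CellTiter-Glo, luminescence measured after 30 min at room temperature.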

[15] = qHTS assay to identify small molecule antagonists of the TGF-beta/Smad signaling pathway - cell viability counter screen (AID 1346824; active = well fitted curve in the direction sought with a large enough effect in the repeat runs; an effect the other way counts as inactive or inconclusive; also: nearly all actives have a fitted effect of over 50% in size)
Outline: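 SBE-bla HEK 293T cells were plated overnight at 37 C, then given compounds in DMSO plus TGF-beta1 (added as 0.25 ng/mL solution) for 5 hr. After the bla read, CellTiter-Glo was added to the same wells and luminescence read after 30 min at room temperature.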

[16] = qHTS assay to identify small molecule agonists of the TGF-beta/Smad signaling pathway (AID 1346859; active = well fitted activation curve with a large enough effect in the signal ratio in the repeat runs, not every such curve was filed as active; the % refers to the signal ratio; also: series mostly up to about 77 µM)
Outline: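 Smad-responsive beta-lactamase reporter cells (HEK 293T) received compounds from DMSO stocks after overnight attachment, were incubated 5 hr, then treated 2 hr with FRET substrate before dual-emission fluorescence measurement (405 nm excitation).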

[17] = target: Thyrotropin-releasing hormone receptor (Homo sapiens) (UniProt P34981); assay: qHTS assay to identify small molecule antagonists of the thyrotropin-releasing hormone receptor (TRHR) signaling pathway (AID 1346877; active = well fitted inhibition curve with a large enough effect in the repeat runs, not every such curve was filed as active; also: series mostly up to about 51 µM)
Chain of Thyrotropin-releasing hormone receptor (Homo sapiens) (P34981 whole entry, looked up): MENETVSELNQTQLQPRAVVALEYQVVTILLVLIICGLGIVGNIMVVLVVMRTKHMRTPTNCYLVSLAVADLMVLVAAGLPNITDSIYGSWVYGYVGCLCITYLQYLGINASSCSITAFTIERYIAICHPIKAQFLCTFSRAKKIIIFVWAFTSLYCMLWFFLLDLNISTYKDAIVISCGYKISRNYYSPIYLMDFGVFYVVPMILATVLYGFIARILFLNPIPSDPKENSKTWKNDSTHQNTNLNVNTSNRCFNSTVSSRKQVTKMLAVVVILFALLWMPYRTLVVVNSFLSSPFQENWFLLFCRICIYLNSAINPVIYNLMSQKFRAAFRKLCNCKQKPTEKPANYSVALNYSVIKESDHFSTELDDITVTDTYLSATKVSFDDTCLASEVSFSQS
Outline: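 Intracellular calcium fluorescence, read kinetically every second over 3 min, reports TRH-evoked signalling in HEK293 cells carrying TRHR. Test compounds were added 5 min ahead of a 1 nM TRH challenge.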

[18] = qHTS assay to identify small molecule agonists or antagonists of the thyroid stimulating hormone receptor (TSHR) signaling pathway - wild type cell line counter screen (AID 1259384)
Outline: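 Wild-type HEK293 cells were plated 18 h at 37 C/5% CO2, pin-dosed with compound plus Ro20-1724 medium, held 30 min at room temperature, then given cAMP-d2 and anti-cAMP-cryptate; fluorescence was read after 1 h. Fifteen concentrations, triplicate.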

[19] = qHTS assay to identify small molecule agonists of the TGF-beta/Smad signaling pathway - cell viability counter screen (AID 1346829; active = well fitted curve in the direction sought with a large enough effect in the repeat runs; an effect the other way counts as inactive or inconclusive; also: top concentration of the series differs between compounds; nearly all actives have a fitted effect of over 45% in size)
Outline: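 Luminescence from CellTiter-Glo, read after a 30 min room-temperature incubation, gives cell viability of SBE-bla HEK 293T cells treated 5 hr with compounds at 37 C.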

[20] = target: Thyrotropin receptor (Homo sapiens) (UniProt P16473); assay: qHTS assay to identify small molecule antagonists of the thyroid stimulating hormone receptor (TSHR) signaling pathway (AID 1259385); also: nearly all actives have a fitted effect of over 20% in size
Chain of Thyrotropin receptor (Homo sapiens) (P16473 whole entry, looked up): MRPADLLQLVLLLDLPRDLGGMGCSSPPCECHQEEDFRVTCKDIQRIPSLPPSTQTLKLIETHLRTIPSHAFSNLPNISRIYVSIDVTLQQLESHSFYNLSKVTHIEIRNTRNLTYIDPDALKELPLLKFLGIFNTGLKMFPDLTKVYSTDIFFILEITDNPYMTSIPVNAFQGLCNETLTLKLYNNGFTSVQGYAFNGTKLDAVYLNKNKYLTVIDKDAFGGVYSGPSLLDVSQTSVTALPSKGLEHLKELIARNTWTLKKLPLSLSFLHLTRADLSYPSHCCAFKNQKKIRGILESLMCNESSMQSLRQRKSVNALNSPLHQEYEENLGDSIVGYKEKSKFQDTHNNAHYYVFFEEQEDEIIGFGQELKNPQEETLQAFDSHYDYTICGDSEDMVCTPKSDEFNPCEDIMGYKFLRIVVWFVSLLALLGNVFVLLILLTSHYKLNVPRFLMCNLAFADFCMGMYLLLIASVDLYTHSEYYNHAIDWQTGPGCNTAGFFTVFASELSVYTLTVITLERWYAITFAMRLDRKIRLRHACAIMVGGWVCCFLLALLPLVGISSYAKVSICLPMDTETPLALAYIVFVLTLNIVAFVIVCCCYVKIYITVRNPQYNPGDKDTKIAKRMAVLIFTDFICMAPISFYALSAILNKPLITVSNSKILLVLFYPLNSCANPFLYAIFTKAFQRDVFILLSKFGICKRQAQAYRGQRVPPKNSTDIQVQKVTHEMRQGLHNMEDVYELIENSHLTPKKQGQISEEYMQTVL
Outline: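 TSHR-HEK293 cells were plated and held 18 h at 37C/5% CO2, then given compound plus Ro20-1724 and stimulated with TSH at 1.5 ng/mL final. After 30 min at room temperature, cAMP was detected with cAMP-d2/anti-cAMP-cryptate (1 h) by fluorescence.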

Measured: Potency

CCN(CC)CCNC(=O)c1ccc(NC(C)=O)cc1
not listed: [18] | [19] | [20]
inactive: all other assays above

CCCCC(CC)COC(=O)COc1ccc(Cl)cc1C (stereo not drawn)
not listed: [7] | [17] | [20]
inactive: all other assays above

NCC1CCCC(CN)C1 (stereo not drawn)
not listed: [8] | [9] | [18] | [20]
inactive: all other assays above

CC1(C)O[C@@H]2C[C@H]3[C@@H]4CCC5=CC(=O)C=C[C@]5(C)[C@H]4[C@@H](O)C[C@]3(C)[C@]2(C(=O)CO)O1
not listed: [7] | [11] | [12] | [14] | [16] | [19]
inactive: all other assays above

CN1C(=O)CC(C)(c2ccccc2)C1=O (stereo not drawn)
not listed: [7]
inactive: all other assays above

CC(=O)Nc1ccc(N)cc1
not listed: [11] | [17]
inactive: all other assays above

CCC(C(=O)OCCN(CC)CC)c1ccccc1 (stereo not drawn)
not listed: [8] | [10] | [13]
inactive: all other assays above
